Results published in PubChem BioAssay AID651599 (National Center for Advancing Translational Sciences (NCATS), 2012).
Results filed as inconclusive are left out. Calls of active or inactive are those of the source. The call rests on the fitted dose curve; in most records, active means well fitted inhibition curve with a large enough effect; inconclusive means small, poorly fitted or top-dose-only effect; inactive means no such curve, though single readings can be large or run the other way.

Each molecule was assayed against Tumor susceptibility gene 101 protein (Homo sapiens) (UniProt Q99816) (assay: qHTS Assay for Iinhibitors of HIV-1 Budding by Blocking the Interaction of PTAP/TSG101: Hit Validation in TR assay). Settings: Tsg101 binding domain + Texas Red-labeled PTAP peptide, fluorescence polarization, 20 min; series mostly up to 57.5 µM.
Tumor susceptibility gene 101 protein (Homo sapiens), sequence (Q99816 whole entry, looked up, the tested form may be a part): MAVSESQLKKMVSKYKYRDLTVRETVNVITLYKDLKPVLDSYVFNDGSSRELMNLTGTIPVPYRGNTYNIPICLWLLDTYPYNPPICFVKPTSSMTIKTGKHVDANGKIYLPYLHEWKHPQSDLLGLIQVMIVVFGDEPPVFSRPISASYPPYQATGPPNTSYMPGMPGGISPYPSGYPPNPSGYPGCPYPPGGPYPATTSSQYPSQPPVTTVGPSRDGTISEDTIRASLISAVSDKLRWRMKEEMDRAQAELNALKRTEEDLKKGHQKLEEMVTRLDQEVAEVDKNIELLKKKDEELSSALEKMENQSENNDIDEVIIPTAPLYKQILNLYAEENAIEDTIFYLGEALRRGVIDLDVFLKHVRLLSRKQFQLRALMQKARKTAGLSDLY
Method in brief: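 Fluorescence polarization: Tsg101 binding domain (10 uM final) with Texas Red-labelled PTAP peptide (50 nM final) in HEPES pH 7.5, 0.15 M NaCl, Tween 20, EDTA, TCEP; 20 min binding at room temperature after compound addition.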

Potency, inactive:
CN(C)CCCN1C(=O)c2cccc3c(Br)ccc(c23)C1=O
O=c1[nH]c2c(s1)C=Nc1ccccc1N2
COc1ccc(CCn2c(=N)c(S(=O)(=O)c3ccc(Cl)cc3)cc3c(=O)n4ccccc4nc32)cc1
O=C(NCc1cccc(F)c1)c1cccc2c1C(=O)c1ccc(N3CCC(Cc4ccccc4)CC3)cc1S2(=O)=O
CCN(CC)C1=CC2=CC(=C(C#N)C#N)CCC2CC1 (centres undefined)
O=C1CCN2C=Nc3cccc4ccc1c2c34
CC(C)(C)OC(=O)NC(Cc1ccccc1)C(=O)N1CCC(C(=O)NCC(=O)Nc2ccc(F)cc2)CC1 (centres undefined)
O=C1NC(c2ccco2)Nc2sc3c(c21)CCN(Cc1ccccc1)C3 (centres undefined)
CCCCNC(=O)C(C#N)c1nc2ccccc2nc1N1CCN(Cc2ccc3c(c2)OCO3)CC1 (centres undefined)
Cc1cc(Nc2cccc(Cl)c2C)n2ncnc2n1
CCc1c(C)sc(NC(=O)c2ccccc2[N+](=O)[O-])c1C(N)=O
O=C1Nc2ccc(F)cc2C12Nc1ccccc1-c1nnc(SCc3ccccc3)nc1O2 (centres undefined)
COc1ccc(C2C(C(=O)c3cccs3)=C(O)C(=O)N2c2nnc(C)s2)cc1OC (centres undefined)
O=C(NCc1ccco1)c1cccc2c1C(=O)c1ccc(N3CCC(Cc4ccccc4)CC3)cc1S2(=O)=O
O=c1oc2cc(O)ccc2cc1-c1nc2c(s1)CCc1ccccc1-2
CC(=O)Nc1ccc2nc3c(=O)[nH]c(=O)[nH]c3nc2c1
COC(=O)C[n+]1cccc2ccccc21
Cn1nc(-c2ccccc2)c2nc3ccccc3nc21
CC1(C)CC(=O)C2=C(C1)OC(N)=C(C#N)C2c1cc2c(cc1[N+](=O)[O-])OCO2 (centres undefined)
O=C(Cc1nc2ccccc2[nH]c1=O)c1ccccc1
COc1ccc(/C=c2\s/c(=C/C(=O)c3ccc(C)cc3)[nH]c2=O)c(OC)c1
N#Cc1ccsc1NC(=O)CSc1nncs1
CC[C@H](C)/C=C(C)/C=C/C1=CC2=CC(=O)[C@]3(C)OC(=O)[C@@H](C(C)=O)[C@@H]3C2=CO1
CCN(CC)C(=O)Cn1c(=O)c2ccccc2n2c(=S)sc(-c3cccc(C)c3)c12
CCc1ccc(/C=C2/C(=O)N(C)C(=S)N2CC(=O)OC)s1
CC(C)(C)c1ccc(C2C3=C(CCCC3=O)NC3=C2C(=O)c2ccccc23)cc1 (centres undefined)
CCN1CC=C2C(C#N)=C(N)C(C#N)(C#N)[C@H](c3cccc(OC)c3OC)[C@H]2C1
CN1/C(=C\C=C2/C(=O)Oc3ccccc3C2=O)C(C)(C)c2ccccc21
CCN(CC)c1ccc2cc(-c3nnc(-c4ccncc4)o3)c(=O)oc2c1
COc1ccc2nc3ccccc3nc2c1NC(=O)c1ccc(Cl)cc1Cl
COc1ccc(-n2nc(C(=O)Nc3ccc(OC)c(OC)c3)c3c4ccccc4n(C)c3c2=O)cc1
CC(=O)OCCn1c2nc(=O)[nH]c(=O)c-2nc2cc(C)c(C)cc21
c1ccc2[nH]c3cc4ncnc4cc3nc2c1
CN1CCCc2cc3c(C(F)(F)F)cc(=O)oc3nc21
O=C1NC(=S)/C(=C\c2ccc(-c3ccccc3Cl)o2)S1
CSc1c(C#N)c(N)nc2sc(C(=O)c3ccc(Cl)c(Cl)c3)c(N)c12
CCN1CCc2c(sc(NC(=O)CSc3ccccc3)c2-c2nc3ccccc3s2)C1
Cc1ccc(/C=C/C(=O)Nc2ccc(S(=O)(=O)Nc3onc(C)c3C)cc2)cc1
Cc1cccc(-n2c(O)c(C=Nc3ccc4c(c3)OCO4)c3ccccc3c2=O)n1
